From PubChem BioAssay AID2289 (National Center for Advancing Translational Sciences (NCATS), 2010)
Among all 340,000 compounds or so, about 3,300 (0.97%) were called active. About 9% were inconclusive and are not listed. The call rests on the fitted dose curve; in most records, active means well fitted inhibition curve with a large enough effect; inconclusive means small, poorly fitted or top-dose-only effect, or effect the other way; inactive means flat fitted curve, though single readings scatter. This is one part of the list.

assay: qHTS Assay for Modulators of miRNAs and/or Inhibitors of miR-21; details: HeLa miR-21-FLuc reporter, luciferase luminescence, 48 h; actives lower the signal; further: nearly all actives have a fitted effect of over 55% in size
In short: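 Using DMEM plus 10% FBS, HeLa miR-21-FLuc cells are incubated with test compounds (final up to about 40uM) for 48 hours; firefly luciferase signal is then imaged following reagent-mediated lysis.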
Potency means the concentration at half of the fitted maximal effect.

Potency, active:
Cc1ccc(C(=O)NCc2ccc3c(c2)CCO3)cc1C 10.4 µM
COC(=O)c1ccc(N=NN2CCCCC2)cc1 7.36 µM
O=C(O)c1cccc(N=NN2CCCCCC2)c1 0.165 µM
COC(=O)c1ccc(N=NN2CCCCCC2)cc1 5.85 µM
COC(=O)c1ccc(N=NN2CCOCC2)cc1 7.36 µM
Cc1cc(C(F)(F)F)c(C#N)c(SCC(=O)Nc2nc3cc(Br)ccc3s2)n1 3.69 µM
CCc1ccc(NC2Nc3cc(C)nn3S2)cc1 (centres undefined) 1.65 µM
Cc1ccc(NC2Nc3cc(C)nn3S2)c(C)c1 (centres undefined) 6.56 µM
Cc1csc(SCc2nnc(-c3ccc(Cl)cc3)o2)n1 4.65 µM
O=C(CSc1nc2ccccc2s1)N/N=C/c1ccccc1C(=O)O 16.5 µM
Cc1c(C=O)c2cc(OCc3ccccc3)ccc2n1C 4.14 µM
COc1ccc(-c2nc3n(c2C)Cc2ccccc2-3)cc1 6.56 µM
Oc1[nH]c2ccccc2c1N=Nc1ccc(F)cc1 5.85 µM
Cc1ccc(N=Nc2c(O)[nH]c3ccc(F)cc23)cc1 1.31 µM
CCOC(=O)c1c(C)[nH]c(C(=O)COC(=O)C2CC2C)c1C (centres undefined) 2.61 µM
CCOC(=O)c1c(C)[nH]c(C(=O)COC(=O)CNC(=O)c2ccccc2Cl)c1C 13.1 µM
CCOC(=O)c1c(C)[nH]c(C(=O)CSc2nccc(C)n2)c1C 4.65 µM
CCOC(=O)c1c(C)[nH]c(C(=O)CSc2ccc(Cl)cc2)c1C 7.36 µM
CCOC(=O)c1c(C)[nH]c(C(=O)COC(=O)CCSc2ccccc2)c1C 13.1 µM
Cn1/c(=N/N=C/c2ccccn2)sc2ccccc21 2.07 µM
Cc1nn(-c2ccccc2)c(Cl)c1/C=N/NC(=O)c1ccnn1C 5.21 µM
O/N=C/c1ccc(OCc2ccccc2)c(Br)c1 3.69 µM
CCCOC(=O)c1c(N)sc(C(=O)OCC)c1C 14.7 µM
O=C(/C=C/c1ccc(-c2cccc([N+](=O)[O-])c2)o1)N1CCOCC1 7.36 µM
Cc1ccc2c(CN3CCC(C)CC3)cc(=O)oc2c1C 7.36 µM
COCCn1c(C(F)(F)F)ccc(NC(=O)c2ccccc2)c1=O 1.85 µM
Fc1ccccc1Nc1nc2ccccc2n2nnnc12 16.5 µM
COc1cc2ccccc2cc1C(=O)Nc1ccccc1Cl 1.85 µM
CC1Oc2ccccc2N(CC(=O)NCc2ccccc2)C1=O (centres undefined) 9.27 µM
Cc1nnsc1C(=O)NNc1ccc(C(C)C)cc1 13.1 µM
CC(=O)OCC(=O)Nc1ccc(N=Nc2ccccc2)cc1 1.31 µM
COc1ccc(CC(=O)Nc2cc3oc4ccccc4c3cc2OC)cc1 14.7 µM
FC(F)(F)c1cccc(N/N=C/c2ccccc2)c1 6.56 µM
CCC(=O)Nc1cc(C(=O)OCC(=O)c2ccccc2)ccc1C 1.85 µM
CN(C(=O)c1ccco1)c1nc(-c2ccccc2)cs1 1.85 µM
CNc1nc(Nc2ccc(C)c(Cl)c2)nc(N)c1[N+](=O)[O-] 3.29 µM
Cc1ccc2oc(-c3ccco3)cc(=O)c2c1 5.85 µM
COc1ccc(CCn2nc(C)c([N+](=O)[O-])c2C)cc1 4.14 µM
O=C(/C=C/Nc1ccc(F)cc1)c1ccc(Br)cc1 0.927 µM
COCc1cc(C)nc2sc(C(=O)Nc3cc(C)ccc3F)c(N)c12 7.36 µM
COc1ccc(NC(=O)c2ccc(Br)o2)cc1 4.14 µM
CCCSc1nc(N)nc(-c2cccs2)c1C#N 13.1 µM
Cc1ccsc1C(=O)OCC(=O)N1CCc2ccccc2C1 3.29 µM
COCCNC(=O)c1ccc2c(c1)ncn2-c1ccc(F)c(F)c1 16.5 µM
O=C(Cn1cnc2ccccc2c1=O)c1ccc(Cl)cc1 7.36 µM
Cc1ccc(CNc2ccc3c(c2)ncn3C)cc1 3.29 µM
CCC(=O)Nc1ccc2nc(C3CC3)n(Cc3ccc(C(C)(C)C)cc3)c(=O)c2c1 0.185 µM
CCC(=O)Nc1ccc2c(c1)ncn2-c1ccc(OC)cc1 16.5 µM
Cc1ccc2nc3c(cc(S(=O)(=O)c4ccccc4)c(=N)n3Cc3ccco3)c(=O)n2c1 5.85 µM
COc1cc(/C=N/Nc2ccc(C(=O)O)cc2)cc(OC)c1OC 2.33 µM
Cc1nn(-c2ccccc2)c(Cl)c1/C=N/NC(=O)c1ccco1 3.29 µM
COc1ccc(C(=O)Nc2ccc(Cl)c(Cl)c2)c(OC)n1 0.355 µM
Cc1ccc(/C=N/NC(=O)c2cccs2)cc1[N+](=O)[O-] 4.14 µM
COC(=O)c1ccc(-c2ccc(Cl)cc2)nc1C 1.47 µM
O=C(COC(=O)c1cccs1)c1ccc2c(c1)OCCO2 3.69 µM
Clc1ccc(-c2cnc3ccccc3n2)cc1 4.14 µM
O=C(CNC(=O)c1ccco1)Nc1ccc(Br)cc1 11.7 µM
COc1ccccc1/C=C/C=N/Nc1cccc(C(=O)O)c1 0.185 µM
COc1cc2c(cc1OC)CN(c1ccc(F)cc1[N+](=O)[O-])CC2 13.1 µM
CCc1cc2c(=O)n(-c3ccccc3)cnc2s1 13.1 µM
COc1ccc(NC(=O)c2cc(C(C)C)on2)c(OC)c1 3.69 µM
COc1ccc(-c2nn(-c3ccccc3)cc2C#N)cc1 4.14 µM
Cc1cccc(CCNc2nc3ccc(C)cc3n3cnnc23)c1 16.5 µM
COc1ccccc1NC(=O)Nc1ccc(N2CCOCC2)cc1 8.26 µM
Cc1nc(C)c(-c2ccc(SCc3ccccc3F)nn2)s1 14.7 µM
Cc1cc(Cl)c2oc(C(=O)N(C)C(C)c3ccccn3)c(C)c2c1 (centres undefined) 14.7 µM
NS(=O)(=O)c1ccc(N/N=C/C=C/c2ccccc2[N+](=O)[O-])cc1 3.29 µM
Cc1cccn2c1nc(=S)n2C(=O)c1ccco1 1.04 µM
C/C(CCc1ccc2c(c1)OCO2)=N\NC(=O)c1ccccc1 13.1 µM
